Measurements: PubChem BioAssay (NCI)
Values joined by “and” are separate entries in the source; they are usually repeats but may differ in a detail not shown here. Identical values can stand only once. This is part of a sample that, as a whole, favours compounds with a hit. Of some 83,000 tested, about 20% had one in any assay.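 Plates (96-well) were seeded with cells, treated with compound at one concentration, and incubated for 48 hours before percent growth was determined.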 Unmarked numbers belong to inactive results. Active and inactive are the calls of the source. The calls were made as follows: active = growth percent below 10; inactive = the rest.

system: HL-60(TB) leukemia; test: NCI-60 one-dose screen, 48 h (100 = growth as untreated, 0 = no growth, -100 = all killed); conditions: 10 µM unless noted

Structure (SMILES) | growth
COc1ccc(-n2sc(=O)n(Cc3ccc(COC(=O)C(C)c4ccc(CC(C)C)cc4)cc3)c2=O)cc1 (centres undefined) | -43.3% (active)
O=C(Nc1ccc(S(=O)(=O)NC2CCCCCC2)cc1)C(c1ccccc1)S(=O)(=O)c1ccc(F)cc1 (centres undefined) | -12.4% (active)
BrC/C=C/C[P+](c1ccccc1)(c1ccccc1)c1ccccc1 | 9.15% (active)
COC(=O)[C@]12CC[C@@H](C)[C@H](C)[C@@H]1C1=CC[C@@H]3[C@@]4(C)C(C=O)=C[C@@](C)(COC(C)=O)[C@@H]4[C@H](O)C[C@@]3(C)[C@]1(C)CC2 | -24.7% (active)
Cc1[nH]c(C(=O)Nc2ccc(C(=O)N3CCN(c4cc5c(cc4F)c(=O)c(C(=O)O)cn5C4CC4)CC3)cc2OC(C)C)c(Cl)c1Cl | 92.7%
Cn1c(=O)[nH]c(=O)c2nc(CCC(=O)NCCC(=O)O)c(=O)[nH]c21 | 101%
N#CCNC(=O)c1ccc(-c2ccnc(Nc3ccc(N4CCOCC4)cc3)n2)cc1 | -25.3% (active)
Cc1c(O)ccc(SC#N)c1C | 101%
OCc1c(-c2ccccc2)nc2sccn12 | 130%
Cc1ccc(Cn2c(N3CCC(C(=O)NCc4cccs4)CC3)nc3ccccc32)cc1 | -14.4% (active)
O=C1C(=O)c2ccccc2C(O)=C1CCCc1ccc(C2CCCC2)cc1 | 20.6%
Cc1ccc(NS(=O)(=O)c2ccc(C)cc2)cc1 | 87.5% and 114%
O=C1/C=C/[C@@H](O)[C@@H]2C[C@@H](O)C[C@H]2/C=C/CCCCO1 | -22.8% (active)
N#Cc1c2c(nn(-c3ccccc3)c1=O)C(O)=C([N+](=O)[O-])C(c1ccccc1)C2 (centres undefined) | 58.5%
CS(=O)(=O)Nc1cc(-c2ccc3ncnc(Nc4ccc5c(cnn5Cc5cccc(F)c5)c4)c3c2)cnc1Cl | -23.9% (active)
CCOC(=O)c1c2c(n3cccc(F)c13)C(=O)c1ncccc1C2=O | -25.8% (active)
COc1ccc(C2C=C(c3ccc(OC)c(OC)c3)N=C3SC=C(C)N32)c(Br)c1 (centres undefined) | 101%

Structure (SMILES) | growth
C=C(C)[C@@H]1CC[C@]2(COCCC#N)CC[C@]3(C)[C@H](CC[C@@H]4[C@@]5(C)Cc6c([nH]c7ccccc67)C(C)(C)[C@@H]5CC[C@]43C)[C@@H]12 | 101%
COc1ccc(S(=O)(=O)N2CCCCCC2)cc1NC(=O)c1[nH]c(C)c2c1CCCCC2=O | 7.56% (active)
Cc1cc(NS(=O)(=O)c2ccc(N=Nc3cc(N=Nc4ccc(S(=O)(=O)Nc5cc(C)nc(C)n5)cc4)c4c(NC(=O)C(Cl)Cl)cccc4c3OC(=O)C(Cl)Cl)cc2)nc(C)n1 (tested in a mixture with another compound) | 116% and 98.5%
CCCCCCCCC(C)OC(=O)c1nn(C(C)=O)c2ccccc12 (centres undefined) | 99.5%
COc1cccc([C@H]2c3[nH]c4ccccc4c3C[C@H]3C(=O)N(CCCCCCC(=O)NO)CC(=O)N23)c1 | 31%
COc1ccc(C2C(C#N)=C(N)Oc3n[nH]c(-c4cccs4)c32)cc1I (centres undefined) | 54.2%
CCN(CC)CCn1nc2c3c(cccc3c1=O)-c1ccccc1-2 | 16.9%
Nc1c(C(=O)Nc2ccncc2)sc2nc3c(cc12)CCCCCC3 | 67.1%
O=c1cc(/C=N\Nc2nc(-c3ccc(Cl)cc3Cl)cs2)c2cc(Cl)ccc2o1 | 92.3%
O=C(CSc1nc2sc3c(c2c(=O)n1Cc1ccccc1)CCCC3)N1CCN(c2ccccc2)CC1 | 90.3%
Nc1ccc(-c2nn3c(CCC(=O)c4nc5ncccc5[nH]4)nnc3s2)c(O)c1 | 107%
Cc1cc2c(F)c(Oc3ncnc(Nc4ccc(N5C[C@@H](C)N[C@@H](C)C5)cc4)c3C#N)cc(F)c2[nH]1 | -54.6% (active)
CCCCCCCOc1cccc(/C=C2\N=C3SCCCN3C2=O)c1 | 65%
CC(=O)Nc1ccc(CC[C@H]2CCC/C=C/[C@@H]3C[C@H](O)C[C@H]3[C@H](O)/C=C/C(=O)O2)cc1 | -9.6% (active)
COc1cccc(O)c1O | 73.6%
COC(=O)Nc1nc2ccc(C(=O)c3ccccc3N(C)C3COC3)cc2[nH]1 | 15.6%
Cc1ccc(/C=C/c2c(C(=O)/C=C/c3ccc(C(F)(F)F)cc3)c(C)nc3ccccc23)cc1 | -41.3% (active)
